Assay results: article PMC4336329 (PLoS ONE, 2015)
Hit rate of the full screen: of about 310,000 compounds, about 14,000 (4.5%) showed an effect of 50% or more. The effect is printed as a negative number. For the sample, strong results were picked, then their nearest neighbours and some compounds at random.

Biological target: human ether-à-go-go-related gene (hERG) potassium channel (human, UniProt Q12809)
Assay: primary screen, population patch clamp on CHO cells stably expressing hERG; higher = less effect of the substance
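Also: peak tail current of the secondary pulse compared with the same well before compound.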

Sequence of human ether-à-go-go-related gene (hERG) potassium channel (Q12809 whole entry, looked up): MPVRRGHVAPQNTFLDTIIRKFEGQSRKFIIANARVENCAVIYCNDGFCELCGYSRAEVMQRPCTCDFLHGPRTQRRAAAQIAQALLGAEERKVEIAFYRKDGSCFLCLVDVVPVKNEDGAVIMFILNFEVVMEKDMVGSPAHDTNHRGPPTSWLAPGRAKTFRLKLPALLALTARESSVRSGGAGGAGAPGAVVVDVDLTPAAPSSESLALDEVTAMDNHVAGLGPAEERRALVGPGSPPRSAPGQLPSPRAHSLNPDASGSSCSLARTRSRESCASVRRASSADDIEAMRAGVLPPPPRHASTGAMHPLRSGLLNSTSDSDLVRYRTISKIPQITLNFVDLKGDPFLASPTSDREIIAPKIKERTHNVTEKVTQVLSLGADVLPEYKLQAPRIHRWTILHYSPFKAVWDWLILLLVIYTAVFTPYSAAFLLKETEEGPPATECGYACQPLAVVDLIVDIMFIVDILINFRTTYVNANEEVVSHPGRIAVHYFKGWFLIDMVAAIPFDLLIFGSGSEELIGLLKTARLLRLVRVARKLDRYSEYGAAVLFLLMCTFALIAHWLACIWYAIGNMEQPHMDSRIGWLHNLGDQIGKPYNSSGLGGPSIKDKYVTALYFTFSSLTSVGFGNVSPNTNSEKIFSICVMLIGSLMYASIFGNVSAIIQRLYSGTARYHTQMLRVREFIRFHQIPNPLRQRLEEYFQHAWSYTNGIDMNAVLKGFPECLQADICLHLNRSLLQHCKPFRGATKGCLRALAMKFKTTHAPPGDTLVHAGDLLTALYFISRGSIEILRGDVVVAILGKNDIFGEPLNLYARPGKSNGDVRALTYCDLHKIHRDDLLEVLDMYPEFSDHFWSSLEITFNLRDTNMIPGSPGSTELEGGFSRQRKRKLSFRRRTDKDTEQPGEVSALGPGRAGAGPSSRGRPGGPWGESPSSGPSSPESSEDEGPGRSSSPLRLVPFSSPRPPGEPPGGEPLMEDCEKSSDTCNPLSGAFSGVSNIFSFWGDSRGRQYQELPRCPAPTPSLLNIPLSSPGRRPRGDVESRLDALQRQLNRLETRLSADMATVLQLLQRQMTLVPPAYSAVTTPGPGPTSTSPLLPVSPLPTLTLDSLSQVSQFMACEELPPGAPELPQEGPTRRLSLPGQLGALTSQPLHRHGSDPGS

Row | SMILES | hERG current change (%, negative = inhibition) at 10uM
1 | COc1cccc(CN2CCN(C(=O)c3ccc(-c4ccccc4)cc3)CC2)c1 | -38.3%
2 | CCCCN(C)C(=O)C1CCN(CCCc2ccccc2)CC1.O=C(O)C(=O)O | -73.4%
3 | CC(C)c1ccc(NC(=O)CCS(=O)(=O)c2cccc3nonc23)cc1 | 1.81%
4 | COc1ccc(S(=O)(=O)NC(C)C(=O)NCc2ccccn2)cc1Cl (stereo not drawn) | 7.6%
5 | CCc1ccc(NC(=O)[C@H](NC(=O)[C@@H]2Cc3ccccc3CN2)c2ccccc2)cc1 | -55%
6 | NC(=O)CN1CCN(S(=O)(=O)c2ccc(Br)cc2)CC1 | 22.4%
7 | C#CCOCCOCCOCCNc1nc(N2CCN(C(=O)CCCCCCCCCCNC(=O)Cn3cc(C[C@@H](C)O)nn3)CC2)nc(N2CCN(C(=O)CCCCCCCCCCNC(=O)[C@H](CCCN=C(N)N)n3cc(C[C@@H](C)CC)nn3)CC2)n1 | 3.82%
8 | CCOc1ccccc1NC(=O)COC(=O)C(Cc1ccccc1)NC(=O)c1ccco1 (stereo not drawn) | -8.33%
9 | COC(=O)Cc1c(CSc2ccccc2)oc2ccc(O)c(CN(C)C)c12 | -47.8%
10 | Cc1cccc(N2C(S)=C(C#N)C(=O)NC23CCCCC3)c1 | -7.13%
11 | Cn1c(=O)[nH]c(=O)c2c1nc(Br)n2CCCCSc1nc2ccccc2o1 | -55.6%
12 | CN(C)CCCN(C(=O)c1cccs1)c1nc(-c2ccccc2)cs1 | -72.8%
13 | COc1ccc(/C=N\NC(=O)CCN2CCN(c3ccccc3)CC2)cc1OC | -56.9%
14 | CCN(CC(=O)Nc1c(F)cccc1F)C(=O)c1ccc(N2C(=O)c3ccccc3C2=O)cc1 | 1.38%
15 | CCc1nc2ccccc2n1Cc1ccc(F)cc1 | -0.73%
16 | Cc1cc2cc(C#N)c(NCCNC(=S)NCCCN3CCOCC3)nc2cc1C | -24.5%
17 | O=C(/C=C/c1ccc(Cl)cc1)N1CCN(Cc2ccccc2)CC1 | -35.6%
18 | O=C(c1ccc(-n2cccn2)cc1)N1CCN(c2ncccc2C(F)(F)F)CC1 | -60.4%
19 | CCOc1ccc2nc(NC(=O)CSc3nc4cccnc4n3C)sc2c1 | 17.4%
20 | O=C(O)C1CC(=O)N(c2ccc(Br)cc2)C1 (stereo not drawn) | 4.94%
21 | CC(C)NC(=O)/C(=C/c1ccco1)c1ccccc1 | -2.25%

Row | SMILES | hERG current change (%, negative = inhibition) at 10uM
22 | COc1ccccc1CNC(=O)C(NC(=O)Nc1ccccc1)C(C)C (stereo not drawn) | 13%
23 | O=C(O)C#Cc1cccc2ccccc12 | 29.8%
24 | O=C(O)CN1C(=O)/C(=C\c2cc([N+](=O)[O-])ccc2OCc2ccccc2Cl)SC1=S | 29.4%
25 | CN(C)c1ccc(C=Nc2cnn(C)c2C(N)=O)cc1 | 0.759%
26 | Cc1cc(C(=O)Nc2ccc3ccccc3c2)c(C)o1 | 6.68%
27 | CC(=O)N1CCN(c2ccccc2NC(=O)c2ccc3ccccc3c2)CC1 | -61.9%
28 | NS(=O)(=O)c1ccc(CCNC(=O)c2cc([N+](=O)[O-])ccc2N2CCOCC2)cc1 | -15.2%
29 | c1ccc(-c2oc3ncnc(NCCCn4ccnc4)c3c2-c2ccccc2)cc1 | -69.9%
30 | Cc1ccc2c(c1)c(N=NC(N)=S)c(O)n2Cc1ccccc1 | -1.71%
31 | Clc1ccc(C(c2nnnn2C2CCCC2)N2CCSCC2)cc1 (stereo not drawn) | -24.4%
32 | Fc1ccc(NCc2ccccc2F)cc1Cl | -139%
33 | NC(=O)c1nn(-c2ccccc2)nc1NC(=O)CSc1nnnn1-c1ccc(Cl)cc1 | -53.7%
34 | CCN1CCN(S(=O)(=O)c2cccc3nsnc23)CC1 | -5.57%
35 | CC(=O)NC(Nc1nc2c(s1)CCCC2)(C(F)(F)F)C(F)(F)F | 23.8%
36 | O=C(NCc1ccco1)c1ccc(Cl)c(S(=O)(=O)N2CCCC2)c1 | -9.61%
37 | N#Cc1ccc(OCC(=O)Nc2ccncc2)cc1 | 18.1%
38 | CCOC(=O)c1ccc(Nc2nc(C)cc(C)n2)cc1 | 16.7%
39 | COc1ccc2c(C(=O)c3ccc(C)cc3)n(Cc3ccc(C(N)=O)cc3)[n+]([O-])c2c1 | -12.5%
40 | CCOC(=O)C1(Cc2ccc(Cl)cc2)CCN(C(=O)c2cscn2)CC1 | -37.4%
41 | Cc1ccc(CN2CCN(/N=C/c3cc(Br)cc(Br)c3O)CC2)cc1 | 5.09%
42 | CCOc1ccccc1OCC(=O)Nc1ccccc1C(=O)NC1CC1 | 3.61%

Row | SMILES | hERG current change (%, negative = inhibition) at 10uM
43 | COC(=O)C(=O)/C=C(\O)c1ccc(C)cc1 | -2.4%
44 | CCc1noc(C)c1C(=O)N1CCCC(C(=O)c2cc(F)ccc2OC)C1 (stereo not drawn) | 18.6%
45 | O=C(NCc1ccncc1)c1ccc(NS(=O)(=O)c2cccc([N+](=O)[O-])c2)cc1 | 19.2%
46 | CNc1c([N+](=O)[O-])cnn1-c1ccccn1 | -15.5%
47 | O=C(CN1CCN(S(=O)(=O)c2ccc(Cl)cc2)CC1)NCC1(N2CCOCC2)CCCCC1 | -39.3%
48 | COCCOC(=O)c1c(N)n(Cc2ccco2)c2nc3ccccc3nc12 | -56.7%
49 | Cc1cc(C)n(/N=C/c2ccccc2)c(=O)c1C#N | 17%
50 | O=[N+]([O-])c1ccc(Cl)cc1 | 10.9%
51 | O=C(c1cccnc1Cl)N(Cc1ccccc1)Cc1ccccc1 | -17.7%
52 | O=C(c1ccco1)N1CCN(c2ncccn2)CC1 | -18.2%
53 | CCN(CC(=O)Nc1c(F)cccc1F)C(=O)CN1C(=O)NC2(CCCC2)C1=O | 22.5%
54 | CN1CCN(Cc2cccc(Oc3ccc(Cl)cc3)c2)CC1 | 1.98%
55 | S=C(Nc1ccc(Cl)cc1Cl)N1CCOCC1 | 11.1%
56 | CN1CCN(c2ccccc2NC(=O)COc2ccc(Cl)cc2)CC1 | -59.9%
57 | CCCCCCCOC(=O)C1=C(C)Nc2ncnn2C1c1cccs1 (stereo not drawn) | -0.122%
58 | Cc1ccccc1NC(=O)NCCCN1CCN(C)CC1 | 28.1%
59 | COCCCNC(=O)c1c(N)n(Cc2ccco2)c2nc3ccccc3nc12 | -2.08%
60 | CC(C)(C)n1nnnc1SCC(=O)Nc1nn(-c2ccccc2)nc1C(N)=O | 9.33%
61 | Cc1c(C(=O)N(Cc2ccco2)Cc2cccs2)oc2ccccc12 | -34.2%
62 | Cc1c(O)ccc2c(O)c(NC(=O)c3ccc4c(c3)CCC(C)(C)O4)c(=O)oc12 | 6.09%
63 | COc1ccc(/C=c2/sc3nc(-c4ccccc4)c(-c4ccccc4)n3c2=O)cc1 | -13.9%

Row | SMILES | hERG current change (%, negative = inhibition) at 10uM
64 | Cl.Nc1ccc2c(c1)oc1ccccc12 | 4.15%
65 | C=CCc1cc(OC)ccc1OCCN(C)Cc1ccccc1.O=C(O)C(=O)O | -16.6%
66 | Nc1c(-c2ccccc2)c(CSc2nc3ccccc3[nH]2)nn1-c1cccc(Cl)c1 | -3.15%
67 | COCCCN1CCN(c2nnc3n2-c2sc(Br)cc2C(c2ccccc2Cl)=NC3)CC1.CS(=O)(=O)O | -47.7%
68 | CCOC(=O)N1CCN(CC(=O)Nc2ccc(Oc3ccccc3)cc2)CC1 | -50.1%
69 | Cc1cccc(N2C(=O)CC(N(O)c3ccccc3)C2=O)c1 (stereo not drawn) | 9.2%
70 | COc1cc(C2C(C(=O)c3ccc(C)o3)=C(O)C(=O)N2Cc2cccnc2)ccc1O (stereo not drawn) | 10.9%
71 | CCOc1ccccc1CNC(=O)CCC(=O)N1Cc2ccccc2Oc2ncccc21 | -3.62%
72 | COc1ccc(C(=O)CC(=O)C(=O)Nc2ccc(C)c(C)c2)cc1 | -12.2%
73 | COC(=O)c1cc(OC)c(OC)cc1NC(=S)N1CCN(Cc2ccccc2)CC1 | 6.28%
74 | COC(=O)c1sc2nc(N)c(C#N)cc2c1N | 31.1%
75 | Cc1cnn(Cc2cccnc2)c1N | 8.46%
76 | COc1ccc(-c2nc3c(n2O)CCc2c-3no[n+]2[O-])cc1 | 10.6%
77 | O=C(/C=C/c1ccccc1)N1CCN(c2c(Cl)cccc2[N+](=O)[O-])CC1 | -20.8%
78 | COC(=O)c1ccc(OCC2c3cc(OC)c(OC)cc3CCN2C(C)=O)cc1 (stereo not drawn) | 8.8%
79 | Cc1ccccc1C(=O)NC(=S)NCC1CCCO1 (stereo not drawn) | 12%
80 | O=C(/C=C/c1ccccc1)N1CCC(N2CCC(C(=O)N3CCOCC3)CC2)CC1 | -23.4%
81 | COc1ccc(S(=O)(=O)N2Cc3ccccc3CC2C(=O)N2CCOCC2)cc1 (stereo not drawn) | -59.2%
82 | CCCCNC(=O)N1CCCC(N(C)CCc2ccc(OC)c(OC)c2)C1 (stereo not drawn) | -67.8%
83 | O=C(/C=C/c1ccc([N+](=O)[O-])cc1)c1cccnc1 | -53%
84 | Cc1nnc(SC(C)C(=O)Nc2ncc(Cl)cc2Cl)n1Cc1ccccc1 (stereo not drawn) | -67.8%
